# Assay outcomes (PubChem BioAssay)
# Most compounds without a hit are left out; they make up all but 10% or so of the library.
# GPT2 inh: inhibitors of human GPT2 alanine aminotransferase; Q8TD30; Recombinant GPT2, coupled pyruvate oxidase/HRP Amplex Red fluorescence; Potency, µM (titrated, usually from 57.7 µM), inactives show top-dose activity change, negative = inhibition, usual class: inhibitors; actives 0.25% (n = 100,000); AID 1671188; further: nearly all actives have a fitted effect of over 60% in size
# Target sequence (Q8TD30 whole entry, looked up): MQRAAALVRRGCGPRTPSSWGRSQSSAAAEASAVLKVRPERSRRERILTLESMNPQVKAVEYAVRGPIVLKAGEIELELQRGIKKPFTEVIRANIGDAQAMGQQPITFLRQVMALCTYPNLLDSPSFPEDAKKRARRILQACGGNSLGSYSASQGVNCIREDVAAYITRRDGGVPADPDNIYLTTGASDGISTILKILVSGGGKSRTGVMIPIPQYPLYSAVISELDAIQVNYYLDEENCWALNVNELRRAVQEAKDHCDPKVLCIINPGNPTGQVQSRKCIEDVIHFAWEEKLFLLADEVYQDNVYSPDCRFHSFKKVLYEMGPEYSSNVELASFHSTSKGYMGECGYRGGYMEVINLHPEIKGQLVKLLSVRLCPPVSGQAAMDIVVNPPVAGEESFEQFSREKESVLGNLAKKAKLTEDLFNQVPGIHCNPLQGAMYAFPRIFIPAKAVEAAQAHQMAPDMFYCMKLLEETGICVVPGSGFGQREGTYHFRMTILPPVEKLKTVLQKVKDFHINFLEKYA
#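 GPT2 10ng/uL, a-KG 250uM, L-Ala 2mM, HEPES pH7.5 + 0.0001% Tween; 30 min RT. Then Amplex mix (PO/HRP/ThPP), 30 min RT dark, fluorescence. AOA 50uM used as positive control.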
# FLuc inh: inhibitors of firefly (Photinus pyralis) luciferase. P08659. purified P. pyralis luciferase, luminescence, biochemical. Potency, µM (highest dose often 115 µM), actives largely listed as inhibitors. actives 2.5% (n = 76,000); further: nearly all actives have a fitted effect of over 65% in size
#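 Biochemical qHTS: compound (6-point titration) added to 10uM D-luciferin plus 10uM ATP in Tris acetate pH 7.5 buffer with Mg, Tween-20 and BSA, then purified enzyme at 10nM; light output imaged.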
# HEK293 tox: HEK 293 cell cytotoxicity; HEK 293 viability, ATP luminescence (CellTiter-Glo), 48-72 h; Potency, µM (doses to about 115 µM), for inactives: at the highest dose activity change, negative = cytotoxicity, most hits filed as inhibitors; actives 6.6% (n = 94,000); AID 1345083; further: nearly all actives have a fitted effect of over 60% in size
#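 HEK 293 cells at 250 cells/well were exposed to compounds by pintool transfer for 48 or 72 hr at 37 degree Celsius, 5% CO2. Viability was read as ATP-coupled luminescence with CellTiter-Glo after 10 min at room temperature.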
# NPR1 antag: antagonists of human natriuretic peptide receptor Npr1; actives 1.6% (n = 76,000); AID 1347048; Potency, µM (series often up to 46.3 µM), without a hit: top-dose activity change, negative = inhibition, actives largely listed as inhibitors; HEK293 hNpr1 GloSensor cGMP, ANP-stimulated luminescence; calls by dose curve; further: nearly all actives have a fitted effect of over 60% in size
#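 Compound pre-incubated 30 min at room temperature on GloSensor-loaded HEK293 cells stably carrying hNpr1 and the pGS-40F cGMP biosensor. Stimulation uses hNppA at 0.1 nM final; luminescence is taken at baseline and 20 min post-agonist.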
# NIH3T3 tox: kills NIH 3T3 cells; NIH 3T3 viability, CellTiter-Glo ATP luminescence, 48-72 h; Potency, µM (highest dose often 96.7 µM), for inactives: at the highest dose activity change, negative = cytotoxicity, usual class: inhibitors; actives 4.3% (n = 94,000); AID 1345082; further: nearly all actives have a fitted effect of over 55% in size
#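 Viability of NIH 3T3 cells after 48 or 72 hr compound treatment at 37 °C was assessed by CellTiter-Glo, with luminescence imaged following a 10 min room-temperature step.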
# * hit, by the source's call; i = inactive; ? = inconclusive; nt = no result shown; [ ] = another dose, or the depositor's remark. Unless noted, the call rests on the fitted dose curve; in most records, active means well fitted curve in the direction sought with a large enough effect; inconclusive means small, poorly fitted or top-dose-only effect, or another doubt; inactive means no such curve, though single readings can be large; an effect the other way counts as inactive or inconclusive. On the % scale 0 is the no-effect control and ±100 the full control effect; potency means the concentration at half of the fitted maximal effect.
SMILES,GPT2 inh,FLuc inh,HEK293 tox,NPR1 antag,NIH3T3 tox
O=C(Nc1ccc2c(N3CCCCC3)ncnc2c1)c1ccsc1,?,?,?,-17%,?
Cc1ccc(Cl)cc1N1CCN(C(=O)CCn2ccn3nc4c(c3c2=O)CCCC4)CC1,i,i,?,?,?
CCN1c2cc(C(=O)Nc3ccc(C)c(F)c3)ccc2C(=O)N2CCCCC21 (centres undefined),i,i,?,0%,28µM*
Cc1ccc2c(c1)C(N1CCN(C)CC1)=Nc1cccnc1N2,i,nt,nt,nt,nt
C[N+](C)([O-])CCNc1ccc(NCC[N+](C)(C)[O-])c2c1C(=O)c1c(O)ccc(O)c1C2=O,-30%,nt,nt,nt,nt
Cc1ccc(-c2cn3cc(C(=O)N4CCOCC4)nc3s2)cc1,i,nt,?,nt,?
COCCN[C@H]1[C@@H]2OC[C@@H](O2)[C@@H](NCc2ccc(OC(F)(F)F)cc2)[C@@H]1O,2%[88.5 µM],i,-3%[172 µM],0%[70.6 µM],-23%[174 µM]
COc1cncc(-c2nc(-c3c(C)noc3C)cc3c2cc(C)n3CCN(C)C)c1,i,i,89µM*,-6%[70.6 µM],22µM*
COc1ccc(-c2ccc(C(=O)N3CCCCC3)cc2)nn1,nt,nt,?,nt,28µM*
CC(C)NC(=O)N1CCNc2cnc(Nc3cccc(F)c3)nc2C1,-13%[88.5 µM],i,?,?,?
COc1ccc(-c2noc([C@@H]3CCCN3C(=O)Cc3ccccc3OC)n2)cc1,-3%,i,?,5%,-28%
CC(C)CN1CCN(C(=O)CCC[C@@H]2[C@H]3CCCN4CCC[C@@H](CN2Cc2cccnc2)[C@@H]34)CC1,-15%,i,-6%,3%,-12%
CCCN(CC1CCOC1)C(=O)c1ccccc1C(F)(F)F (centres undefined),1%,i,-1%,2%,i
O=C(c1cc(-c2cccc(C(F)(F)F)c2)c2nncn2n1)N1CCN(c2ncccn2)CC1,-2%,nt,?,nt,?
c1ccc(-c2noc(CC3CCOC4(CCN(Cc5cccnc5)CC4)C3)n2)cc1 (centres undefined),5%,i,25µM*,?,?
COc1ccc(-c2cc(C(=O)NC3CC3)c3c(C)nn(-c4ccccc4)c3n2)cc1,i,nt,?,nt,22µM*
O=C(NCCc1ccccc1F)c1cc(Br)cn2ccnc12,5%,16µM*,?,-3%,?
O=C1Cc2c(-c3ccccc3Cl)n[nH]c2CN1CC1CCOCC1,-2%[88.5 µM],i,-9%[172 µM],0%[70.6 µM],89µM*
COc1ccc(-c2cnc([C@@H]3COCCN3Cc3ccccc3)[nH]2)cc1,i,i,?,-22%[70.6 µM],?
Cc1ccc(CCNC(=O)C2CCN(c3cc(C(F)(F)F)ncn3)CC2)cc1,i,i,?,?,?
COc1ccc(CN2CC[C@H](c3nc4c(C(N)=O)cccc4[nH]3)C2)cc1,-25%[88.5 µM],i,?,-12%[70.6 µM],?
Cc1noc(C)c1-c1cnc(NC(=O)c2ccc(Cl)cc2)c2c1CCO2,0%[88.5 µM],i,-24%[172 µM],2%[70.6 µM],89µM*
O=C(OCc1ccccc1)N1CCOCC12CCN(Cc1ccc3[nH]ccc3c1)CC2,-11%[88.5 µM],i,?,-21%[70.6 µM],?
O=C(Nc1ccc2ncnc(N3CCCCC3)c2c1)c1cncc(Br)c1,1%,i,?,-25%,-17%
COc1ccc(F)cc1-c1cccc(C(=O)NCCNC(=O)Nc2ccc(Cl)cc2)c1,i,nt,?,nt,32µM*
SMILES,GPT2 inh,FLuc inh,HEK293 tox,NPR1 antag,NIH3T3 tox
Cc1noc(C)c1-c1cc2cc(CO)oc2c(NCc2cccc(F)c2)n1,-10%[88.5 µM],i,?,-16%[70.6 µM],25µM*
COC(=O)[C@@H]1Cc2c([nH]c3ccccc23)[C@H]2C[C@@H](NCCNC(C)=O)C[C@@H](c3ccccc3)N21,-3%,?,?,-4%,79µM*
CN1CC2(CCN(Cc3ccc(-c4ccc(Cl)cc4)o3)C2)OC1=O (centres undefined),0%,i,?,-13%,?
Cn1ncc2c(C(=O)Nc3ccc(F)cc3)cc(-c3ccccc3C(F)(F)F)nc21,nt,nt,28µM*,nt,?
O=C(Nc1ccccc1)c1ccc2c(c1)OCCN(c1ccccc1)C2,-11%[88.5 µM],?,112µM*,?,-63%[138 µM]
Cc1cc(C)cc(-c2ccc(CN3CCCC3C(=O)N3CCC(Cc4ccccc4)CC3)cc2)c1 (centres undefined),1%,nt,20µM*,nt,11µM*
Oc1cccc(CN(Cc2ccsc2)Cc2ccco2)c1,i,i,35µM*,1%,32µM*
COc1ccc(-c2ccc3ncc(Nc4ccc5c(c4)OCCO5)n3n2)cc1OC,i,20µM*,45µM*,-17%[70.6 µM],?
C[C@H](C(=O)N1CCCC1)[C@@H]1CC[C@@]2(C)Cc3sc(-c4ccsc4)nc3[C@@H](C)[C@@H]2[C@H]1O,-4%,11µM*,?,-19%,-26%
CC(C)(C)CN1CCOC[C@H]1c1ncc(-c2cccc(Cl)c2)[nH]1,1%[88.5 µM],i,100µM*,-18%[70.6 µM],89µM*
CNC(=O)c1cn2cc(-c3ccc(OC)cc3)sc2n1,4%[88.5 µM],nt,71µM*,nt,100µM*
COc1ccccc1CNC(=O)C1CCN(c2cc(C(F)(F)F)ncn2)CC1,1%,i,?,-10%,-27%
O=C(c1ccco1)N1CC[C@@H]2[C@@H](CCC(=O)N2CCC2=CCCCC2)C1,i,i,-1%,-2%,-19%
COc1ccnc(-c2nnc3ccc(N4CCc5ccccc5CC4)nn23)c1,-13%[88.5 µM],i,56µM*,5%[70.6 µM],50µM*
Cn1cc(CNc2ccc(-c3nc(CCCc4ccccc4)no3)cn2)cn1,1%[11.5 µM],40µM*,?,?,?
Cc1cccc(CN2CCNc3cnc(-c4ccccc4)cc3C2)c1,i,i,?,-25%[70.6 µM],?
CC(=O)Nc1cccc(-c2cn(C)c(=O)n3cc(COc4ccccc4)nc23)c1,0%[88.5 µM],i,?,-9%[70.6 µM],?
CCOC1CCOC2(CCN(C(=O)c3cccn3C)CC2)C1 (centres undefined),1%,nt,i,nt,2%
CC1Oc2ccc(NC(=O)c3ccccc3F)cc2CN(Cc2ccccc2F)C1=O (centres undefined),2%,i,?,0%,?
COC1CN(c2cccc(F)c2)C12CCN(C(=O)CC1CCCC1)CC2 (centres undefined),-13%,i,?,-9%,?
CCOC(=O)C1CCN(C(=O)C2CCc3nnc(C4CCN([S+](=O)([O-])c5ccccc5Cl)CC4)n32)CC1 (centres undefined),i,nt,i,nt,-14%
